Reference: PubChem BioAssay (NCATS)
“And” between values parts separate entries of the source, which are not always exact repeats. Identical values can stand only once. Records with an inconclusive call do not appear. The source made the active and inactive calls. Unless noted, the call rests on the fitted dose curve; in most records, active means well fitted curve in the direction sought with a large enough effect; inconclusive means small, poorly fitted or top-dose-only effect, or another doubt; inactive means no such curve, though single readings can be large; an effect the other way counts as inactive or inconclusive.

Assays:
[1] = biological target: Calcium and integrin-binding protein 1 (Homo sapiens) (UniProt Q99828); test: Primary qHTS for Identification of Calcium Integrin Binding Protein 1 (CIB1) Competitor (AID 1508620);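 further: GST tagged CIB1 binding a fluorescein labelled alphaIIb integrin peptide tracer; top concentration of the series differs between compounds; on the % scale 0 is the no-effect control and ±100 the full control effect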
In short: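 Fluorescence polarization competition: GST-tagged CIB1 (1 uM final) preincubated with compound 15 min at room temperature, then FITC-labelled alphaIIb peptide (100 nM final) added. After 15 min at room temperature, polarization read at Ex 480/Em 540.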

[2] = Primary qHTS for small molecule stabilizers of the endoplasmic reticulum resident proteome: Secreted ER Calcium Modulated Protein (SERCaMP) assay (AID 1508630); further: on the % scale 0 is the no-effect control and ±100 the full control effect
In short: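 The SH-SY5Y reporter protocol was run at 3 concentrations up to 38.3 uM (primary) or 11 concentrations (follow-up): 16 h compound, 100 nM thapsigargin for 4 h, then extracellular luciferase luminescence.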

[3] = A High-Content qHTS Against Drug Library for the Identification of Small Molecules that Inhibit DYT1 Early Onset Primary Dystonia-Associated Cell Pathology (AID 1645839; calls by dose curve)
In short: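 Cells were seeded and left for 24 h, then dosed with compound alongside tetracycline induction of mutant EGFP-TorsinA. They were incubated for 48 h, fixed in 4% paraformaldehyde, permeabilized and imaged for mislocalization (%pathology) and cell count.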

[4] = biological target: Cytochrome P450 2D6 (Homo sapiens) (UniProt P10635); test: Cytochrome P450 family 2 subfamily D member 6 (CYP2D6) small molecule antagonists: luciferase biochemical (cell-free) qHTS assay (AID 1645840; active means well fitted curve in the direction sought with a large enough effect in the repeat runs; an effect the other way counts as inactive or inconclusive; further: nearly all actives have a fitted effect of over 55% in size; further: potency means the concentration at half of the fitted maximal effect; on activity change, negative = inhibition: on the % scale 0 is the no-effect control and ±100 the full control effect)
In short: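 P450-Glo CYP2D6 system: proluciferin substrate converted by enzyme to luciferin, read by luminescence proportional to activity. Enzyme-substrate mix with compound 10 min at room temperature, then NADPH regeneration 1 h before detection reagent.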

[5] = biological target: Cytochrome P450 2C9 (Homo sapiens) (UniProt P11712); test: Cytochrome P450 family 2 subfamily C member 9 (CYP2C9) small molecule antagonists: luciferase biochemical (cell-free) qHTS assay (AID 1645842; active means well fitted curve in the direction sought with a large enough effect in the repeat runs; an effect the other way counts as inactive or inconclusive; further: nearly all actives have a fitted effect of over 55% in size; further: potency means the concentration at half of the fitted maximal effect)
In short: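 P450-Glo CYP2C9 system: proluciferin substrate with enzyme in mix containing 0.4% BSA, 10 min at room temperature, then NADPH regeneration solution added and incubated 1 h at 37C. Detection reagent stopped reaction; luminescence read after 20 min as RLU.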

[6] = Cytotoxicity counterscreen for inhibitors of SARS-CoV-2 cell entry (AID 1645845; calls by dose curve; further: nearly all actives have a fitted effect of over 50% in size)
In short: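 Counterscreen run in the same HEK293-ACE2 line as the pseudotyped-particle entry assay, without particles. Viability after 48 h at 37 C was read as ATP luminescence, scaled between cell-containing and cell-free wells.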

[7] = Primary qHTS to identify inhibitors of SARS-CoV-2 cell entry (AID 1645846; calls by dose curve; further: nearly all actives have a fitted effect of over 45% in size; further: potency means the concentration at half of the fitted maximal effect); details: activity change, negative = inhibition: at 57.1 µM (top of the series) unless noted
In short: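 HEK293 cells stably expressing human ACE2, pre-treated 1 h with compound, then infected with MLV particles pseudotyped with Wuhan-Hu-1 spike (C-terminal 19-aa truncation). Luciferase luminescence after 48 h at 37 °C, normalised to spike PP and bald PP.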

[8] = Primary qHTS for inhibitors of nuclear receptor binding SET domain protein 2 (NSD2) in an isogenic RCH-ACV NSD2 p.E1099K mutant (9B) (AID 1645876); further: nearly all actives have a fitted effect of over 70% in size; further: potency means the concentration at half of the fitted maximal effect
[9] = Primary qHTS for inhibitors of nuclear receptor binding SET domain protein 2 (NSD2) in an RCH-ACV wild type WT cells (2C) (AID 1645877); further: nearly all actives have a fitted effect of over 70% in size; further: potency means the concentration at half of the fitted maximal effect
[10] = biological target: Calcium and integrin-binding protein 1 (Homo sapiens) (UniProt Q99828); test: Validation qHTS for Identification of Calcium Integrin Binding protein 1 (CIB1) Competitor (AID 1508618); further: potency means the concentration at half of the fitted maximal effect
In short: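 In this qHTS validation, the LOPAC set (up to 114 uM) was tested for blocking CIB1 binding to a fluorescein-tagged alphaIIb peptide, with FP detection at 480/540 nm.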

Papain (Carica papaya) = Papain (Carica papaya) (UniProt P00784); test: Primary qHTS assay for inhibitors of the protease papain (AID 1645873);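 further: papain turnover of Z-FR-AMC read as the AMC fluorescence gain over 10 min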; further: potency means the concentration at half of the fitted maximal effect
[11] = biological target: Rap guanine nucleotide exchange factor 3 (Homo sapiens) (UniProt O95398); test: Confirmatory qHTS for antagonist of cAMP-regulated guanine nucleotide exchange factor 3 (EPAC1) (AID 1645880);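 further: plate controls were DMSO only for no effect and full effect of the ATA control for full effect; nearly all actives have a fitted effect of over 55% in size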
In short: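 Released BODIPY-GDP fluoresces less than Rap1-bound BODIPY-GDP; the signal is followed at 480/540 nm at 5-min intervals over 30 min, after 5 min at room temperature. Reactions contain 100 nM EPAC1, 250 nM RAP1B-BODIPY-GDP and 50 uM GDP; results are normalized to ATA and DMSO.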

[12] = biological target: Rap guanine nucleotide exchange factor 3 (Homo sapiens) (UniProt O95398); test: Confirmatory qHTS for agonist of cAMP-regulated guanine nucleotide exchange factor 3 (EPAC1) (AID 1645881);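 further: EPAC1 catalysed release of BODIPY-GDP from Rap1B seen as fluorescence loss; 100% = effect of cAMP agonist control; nearly all actives have a fitted effect of over 75% in size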
[13] = biological target: Rap guanine nucleotide exchange factor 4 (Homo sapiens) (UniProt Q8WZA2); test: Confirmatory qHTS for agonist of cAMP-regulated guanine nucleotide exchange factor 4 (EPAC2) (AID 1645884);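 further: nucleotide exchange releases bodipy-GDP from Rap1 and this lowers its fluorescence; on the % scale 0 is the no-effect control and ±100 the full control effect; nearly all actives have a fitted effect of over 65% in size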
[14] = biological target: Calcium and integrin-binding protein 1 (Homo sapiens) (UniProt Q99828); test: Confirmatory qHTS for Identification of Calcium Integrin Binding Protein 1 (CIB1) Competitor (AID 1508617); further: on the % scale 0 is the no-effect control and ±100 the full control effect; nearly all actives have a fitted effect of over 65% in size
In short: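 Binding competition between test compounds and fluorescent alphaIIb peptide for 1 uM CIB1-GST is monitored by FP at 480/540 nm. Final compound range is up to 114 uM; unlabeled peptide serves as reference competitor.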

[15] = biological target: Cytochrome P450 3A4 (Homo sapiens) (UniProt P08684); test: Cytochrome P450 family 3 subfamily A member 4 (CYP3A4) small molecule antagonists: luciferase qHTS assay (AID 1645841; active means well fitted curve in the direction sought with a large enough effect in the repeat runs; an effect the other way counts as inactive or inconclusive; further: nearly all actives have a fitted effect of over 45% in size)
In short: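 P450-Glo CYP3A4 enzyme with proluciferin substrate preincubated 10 min with compound at room temperature, then NADPH regeneration 1 h. Luciferin detection reagent added for 20 min; luminescence recorded. Ketoconazole positive control.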

[16] = Counterscreen qHTS for small molecule stabilizers of the endoplasmic reticulum resident proteome: GLuc-NoTag assay (AID 1508627); further: potency means the concentration at half of the fitted maximal effect;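 on activity change, negative = inhibition: 0% = thapsigargin alone and -100% = DMSO vehicle control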
In short: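 Counterscreen line: SH-SY5Y-GLuc-NoTag. Seed, 5 h; compound, 19 h; thapsigargin 100 nM, 4 h; 37C/5% CO2. Readout: secreted GLuc luminescence, coelenterazine 0.07x final, no lysis.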

[17] = Confirmatory qHTS for small molecule stabilizers of the endoplasmic reticulum resident proteome: Secreted ER Calcium Modulated Protein (SERCaMP) assay (AID 1508628); further: on the % scale 0 is the no-effect control and ±100 the full control effect; nearly all actives have a fitted effect of over 40% in size
In short: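 Reporter secretion upon ER calcium depletion (100 nM thapsigargin, 4 h, 37C) is measured as medium luminescence with coelenterazine, after 16 h compound pretreatment of SH-SY5Y-GLuc-SERCaMP cells; primary at three concentrations up to 38.3 uM, follow-up at 11 (up to 76.6 uM).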

[18] = Cell Viability qHTS for small molecule stabilizers of the endoplasmic reticulum resident proteome (AID 1508629); details: cell viability counter-screen, 100 nM thapsigargin for final 4 h;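 further: human SH-SY5Y neuroblastoma cells carrying the GLuc-SERCaMP reporter; compound exposure about 46 h in total before the viability read; on the % scale 0 is the no-effect control and ±100 the full control effect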
[19] = VSVG counterscreen qHTS to identify inhibitors of SARS-CoV-2 cell entry (AID 1645847; calls by dose curve; further: potency means the concentration at half of the fitted maximal effect; nearly all actives have a fitted effect of over 65% in size)
In short: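 HEK293-ACE2 cells (Expi293F, human ACE2) pretreated 1 h with compound, then infected with MLV-based VSV-G pseudotyped particles for 48 h at 37 C; luciferase luminescence normalized to VSV-G PP and bald PP wells.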

Sequence of Rap guanine nucleotide exchange factor 3 (Homo sapiens) (O95398 whole entry, looked up): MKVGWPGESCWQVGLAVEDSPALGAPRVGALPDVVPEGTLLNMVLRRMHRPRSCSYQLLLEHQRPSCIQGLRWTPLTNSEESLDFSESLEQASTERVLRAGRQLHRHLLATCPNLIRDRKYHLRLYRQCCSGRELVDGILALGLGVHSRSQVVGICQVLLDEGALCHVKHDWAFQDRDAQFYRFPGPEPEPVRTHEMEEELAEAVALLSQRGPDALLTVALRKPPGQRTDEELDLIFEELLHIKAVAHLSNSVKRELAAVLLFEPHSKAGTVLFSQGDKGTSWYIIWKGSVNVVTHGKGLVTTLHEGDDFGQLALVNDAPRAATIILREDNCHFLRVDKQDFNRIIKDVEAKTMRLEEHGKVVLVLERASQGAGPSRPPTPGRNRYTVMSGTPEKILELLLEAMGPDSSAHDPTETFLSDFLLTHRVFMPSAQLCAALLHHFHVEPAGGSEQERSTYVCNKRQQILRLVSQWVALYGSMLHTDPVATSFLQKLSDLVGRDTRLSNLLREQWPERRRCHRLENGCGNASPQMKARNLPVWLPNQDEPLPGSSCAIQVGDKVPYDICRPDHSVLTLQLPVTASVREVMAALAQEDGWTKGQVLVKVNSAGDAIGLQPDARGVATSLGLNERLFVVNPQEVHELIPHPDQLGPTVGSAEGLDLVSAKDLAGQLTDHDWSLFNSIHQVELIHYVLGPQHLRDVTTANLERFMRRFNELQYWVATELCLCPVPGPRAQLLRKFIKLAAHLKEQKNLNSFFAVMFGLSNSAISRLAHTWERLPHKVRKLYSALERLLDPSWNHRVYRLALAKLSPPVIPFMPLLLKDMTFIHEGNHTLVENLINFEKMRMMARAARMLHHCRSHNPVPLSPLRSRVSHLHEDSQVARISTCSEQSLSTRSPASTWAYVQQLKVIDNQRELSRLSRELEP
Sequence of Cytochrome P450 2C9 (Homo sapiens) (P11712 whole entry, looked up): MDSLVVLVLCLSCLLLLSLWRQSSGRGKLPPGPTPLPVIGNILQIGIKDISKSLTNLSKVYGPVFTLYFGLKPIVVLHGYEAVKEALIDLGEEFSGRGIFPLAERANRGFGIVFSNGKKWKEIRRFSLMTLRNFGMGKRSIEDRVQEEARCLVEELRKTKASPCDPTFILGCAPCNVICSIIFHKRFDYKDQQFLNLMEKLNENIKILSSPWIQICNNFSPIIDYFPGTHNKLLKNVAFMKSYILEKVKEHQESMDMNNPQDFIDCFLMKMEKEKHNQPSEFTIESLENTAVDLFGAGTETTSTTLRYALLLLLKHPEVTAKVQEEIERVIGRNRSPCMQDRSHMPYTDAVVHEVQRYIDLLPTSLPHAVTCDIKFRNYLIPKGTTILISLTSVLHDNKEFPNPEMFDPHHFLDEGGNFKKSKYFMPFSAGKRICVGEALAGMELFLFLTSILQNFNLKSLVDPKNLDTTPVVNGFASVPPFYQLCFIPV
Sequence of Calcium and integrin-binding protein 1 (Homo sapiens) (Q99828 whole entry, looked up): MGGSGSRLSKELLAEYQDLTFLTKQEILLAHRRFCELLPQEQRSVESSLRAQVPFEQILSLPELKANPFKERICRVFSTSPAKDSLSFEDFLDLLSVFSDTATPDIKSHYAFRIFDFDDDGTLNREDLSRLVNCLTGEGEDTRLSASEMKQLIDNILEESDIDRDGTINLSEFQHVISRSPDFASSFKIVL
Sequence of Cytochrome P450 2D6 (Homo sapiens) (P10635 whole entry, looked up): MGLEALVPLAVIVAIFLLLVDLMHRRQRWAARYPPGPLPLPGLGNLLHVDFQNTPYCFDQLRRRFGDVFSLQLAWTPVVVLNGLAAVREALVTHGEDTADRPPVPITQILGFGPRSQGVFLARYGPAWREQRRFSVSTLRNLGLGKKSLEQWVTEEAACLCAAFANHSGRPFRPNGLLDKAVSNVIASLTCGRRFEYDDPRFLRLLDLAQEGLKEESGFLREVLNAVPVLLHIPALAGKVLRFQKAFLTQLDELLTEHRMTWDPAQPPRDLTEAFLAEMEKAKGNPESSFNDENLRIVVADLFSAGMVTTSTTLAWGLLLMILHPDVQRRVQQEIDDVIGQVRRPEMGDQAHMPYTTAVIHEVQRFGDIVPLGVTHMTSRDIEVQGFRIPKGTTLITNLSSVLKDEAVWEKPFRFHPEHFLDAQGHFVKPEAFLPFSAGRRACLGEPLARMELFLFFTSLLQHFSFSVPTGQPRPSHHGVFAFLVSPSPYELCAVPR
Sequence of Papain (Carica papaya) (P00784 whole entry, looked up): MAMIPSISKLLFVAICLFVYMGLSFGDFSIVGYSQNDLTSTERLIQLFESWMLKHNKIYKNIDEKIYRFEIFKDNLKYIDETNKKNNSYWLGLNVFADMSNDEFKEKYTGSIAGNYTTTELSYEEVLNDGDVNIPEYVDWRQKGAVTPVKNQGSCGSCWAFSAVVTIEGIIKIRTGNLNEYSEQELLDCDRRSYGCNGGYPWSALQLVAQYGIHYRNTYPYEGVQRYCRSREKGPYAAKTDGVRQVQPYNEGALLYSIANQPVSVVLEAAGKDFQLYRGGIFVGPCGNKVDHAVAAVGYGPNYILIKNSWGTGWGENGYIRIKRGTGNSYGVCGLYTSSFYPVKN
Sequence of Rap guanine nucleotide exchange factor 4 (Homo sapiens) (Q8WZA2 whole entry, looked up): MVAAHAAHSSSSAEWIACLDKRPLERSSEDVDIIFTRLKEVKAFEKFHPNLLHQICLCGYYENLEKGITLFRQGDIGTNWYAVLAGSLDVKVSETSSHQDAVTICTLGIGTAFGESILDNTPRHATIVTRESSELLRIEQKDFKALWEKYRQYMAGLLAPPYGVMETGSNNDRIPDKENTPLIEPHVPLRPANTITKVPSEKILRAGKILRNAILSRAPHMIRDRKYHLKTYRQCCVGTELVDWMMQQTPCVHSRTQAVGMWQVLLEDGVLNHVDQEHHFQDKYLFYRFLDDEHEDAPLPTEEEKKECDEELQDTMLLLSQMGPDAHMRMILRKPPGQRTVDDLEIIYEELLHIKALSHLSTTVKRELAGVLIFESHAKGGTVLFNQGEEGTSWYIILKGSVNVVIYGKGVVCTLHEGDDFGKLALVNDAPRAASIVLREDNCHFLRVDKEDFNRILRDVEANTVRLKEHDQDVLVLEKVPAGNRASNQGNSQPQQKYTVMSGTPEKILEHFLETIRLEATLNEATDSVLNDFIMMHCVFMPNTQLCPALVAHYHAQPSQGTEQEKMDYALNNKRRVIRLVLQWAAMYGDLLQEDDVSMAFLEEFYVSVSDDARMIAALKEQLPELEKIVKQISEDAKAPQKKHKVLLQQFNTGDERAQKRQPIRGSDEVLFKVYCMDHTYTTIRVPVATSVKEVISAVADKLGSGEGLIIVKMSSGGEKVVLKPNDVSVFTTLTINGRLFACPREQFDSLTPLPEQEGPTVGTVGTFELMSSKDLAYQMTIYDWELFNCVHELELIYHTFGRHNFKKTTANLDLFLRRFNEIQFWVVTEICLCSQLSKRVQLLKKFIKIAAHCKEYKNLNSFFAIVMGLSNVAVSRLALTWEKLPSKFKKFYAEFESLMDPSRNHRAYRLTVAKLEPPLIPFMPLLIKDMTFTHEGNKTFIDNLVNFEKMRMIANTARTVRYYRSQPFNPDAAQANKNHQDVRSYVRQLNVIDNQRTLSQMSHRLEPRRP
Sequence of Cytochrome P450 3A4 (Homo sapiens) (P08684 whole entry, looked up): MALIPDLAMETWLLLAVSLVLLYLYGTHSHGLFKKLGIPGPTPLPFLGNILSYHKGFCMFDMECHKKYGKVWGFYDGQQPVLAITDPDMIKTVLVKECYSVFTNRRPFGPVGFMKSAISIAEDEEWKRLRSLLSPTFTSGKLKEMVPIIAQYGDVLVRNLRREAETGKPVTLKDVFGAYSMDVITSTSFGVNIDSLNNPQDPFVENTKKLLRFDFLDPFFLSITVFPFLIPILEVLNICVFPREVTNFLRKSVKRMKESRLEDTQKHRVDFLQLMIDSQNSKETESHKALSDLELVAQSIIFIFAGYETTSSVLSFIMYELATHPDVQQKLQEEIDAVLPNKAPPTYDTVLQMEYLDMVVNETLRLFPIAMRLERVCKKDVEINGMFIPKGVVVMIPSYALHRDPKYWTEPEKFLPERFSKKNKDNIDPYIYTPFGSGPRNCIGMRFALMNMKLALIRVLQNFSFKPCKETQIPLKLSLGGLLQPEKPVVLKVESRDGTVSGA

c1ccc2c(c1)Nc1ccccc1S2
inactive: Potency [1] | outcome [2] | Potency [3] | Potency [4] | Potency [5] | Potency [6] | Potency [7] | Potency [8] | Potency [9]

Oc1ccccc1-c1ccccc1
inactive: Potency [1] | outcome [2] | Potency [3] | Potency [4] | Potency [5] | Potency [6] | Potency [7] | Potency [8] | Potency [9]

Cc1ccc(S(=O)(=O)N[C@@H](CCCCN)C(=O)CCl)cc1
active: Potency [4] 17.2 µM | Potency (Papain (Carica papaya)) 14.1 µM
inactive: Potency [10] | outcome [2] | Potency [3] | Potency [9]

CC1=C2C[C@@H]3[C@@H](CC=C4C[C@@H](O)CC[C@@]43C)[C@@H]2CC[C@]12O[C@H]1C[C@H](C)CN[C@H]1[C@H]2C
inactive: Potency [1] | outcome [2]

O=C1NCN(c2ccccc2)C12CCN(CC1COc3ccccc3O1)CC2 (stereo not given)
active: Potency [4] 0.0245 µM | Potency [5] 6.17 µM
inactive: Potency [10] | outcome [2] | Potency [3] | Potency (Papain (Carica papaya)) | Potency [8] | Potency [9]

CCC1(C2=NCCN2)Cc2ccccc2O1 (stereo not given)
inactive: Potency [10] | Potency [1] | outcome [2] | Potency [3] | Potency [5] | Potency (Papain (Carica papaya))

CC(=O)[C@H]1CC[C@H]2[C@@H]3CC[C@H]4C[C@H](O)CC[C@]4(C)[C@H]3C(=O)C[C@]12C
inactive: Potency [10] | Potency [1] | outcome [2] | Potency [3] | Potency [9]

c1ccc2c(c1)OCC(C1=NCCN1)O2 (stereo not given)
inactive: Potency [10] | outcome [2] | Potency [5] | Potency (Papain (Carica papaya))
active: Potency [4] 19.5 µM | Potency [8] 9.44 µM | Potency [9] 7.5 µM

Cn1c(CCCC(=O)O)nc2cc(N(CCCl)CCCl)ccc21
active: Potency (Papain (Carica papaya)) 25.1 µM
inactive: Potency [10] | outcome [2] | Potency [3] | Potency [4] | Potency [5] | Potency [6]

C[C@@H]1O[C@@H](O[C@H]2C[C@@H](O)[C@]3(CO)[C@H]4[C@H](O)C[C@]5(C)[C@@H](C6=CC(=O)OC6)CC[C@]5(O)[C@@H]4CC[C@]3(O)C2)[C@H](O)[C@H](O)[C@H]1O
inactive: Potency [10] | Potency [1] | outcome [2] | Potency [4] | Potency [5] | Potency (Papain (Carica papaya))
-97.3% and -94.1%: activity change, negative = inhibition [7]
active: Potency [8] 29.9 nM and 50.2 nM and 41.7 nM | Potency [9] 37.6 nM and 100 nM and 66.1 nM

CC(=O)[C@H]1CC[C@H]2[C@@H]3CC[C@H]4C[C@](C)(O)CC[C@]4(C)[C@H]3CC[C@]12C
active: Potency [4] 1.23 µM
inactive: Potency [10] | outcome [2] | Potency [3] | Potency [5] | Potency (Papain (Carica papaya)) | Potency [8] | Potency [9]

CCCN1CCC[C@@H]2Cc3[nH]ncc3C[C@H]21
inactive: Potency [10] | Potency [1] | outcome [2] | Potency [3] | Potency [4] | Potency [5] | Potency (Papain (Carica papaya)) | Potency [8] | Potency [9]

O=c1[nH]c2ccccc2n1C1CCN(CCCC(c2ccc(F)cc2)c2ccc(F)cc2)CC1
active: Potency [8] 23.7 µM and 5.78 µM | Potency [9] 16.8 µM and 5.78 µM
inactive: Potency [10] | outcome [2] | Potency (Papain (Carica papaya)) | Potency [11] | outcome [12] | outcome [13]

CN1C[C@H](CNC(=O)OCc2ccccc2)C[C@@H]2c3cccc4c3c(cn4C)C[C@H]21
active: Potency [10] 44.7 µM
inactive: outcome [14] | outcome [15] | Potency [5]

Fc1ccc(C(OCCN2CCN(CCCc3ccccc3)CC2)c2ccc(F)cc2)cc1
inactive: Potency [10] | outcome [2] | Potency (Papain (Carica papaya))
active: Potency [16] 44.7 µM | Potency [7] 17.8 µM | Potency [8] 6.68 µM and 11.8 µM | Potency [9] 5.96 µM and 9.34 µM

Nc1ccncc1
inactive: Potency [10] | Potency [1] | outcome [2] | Potency [3] | Potency [6] | Potency (Papain (Carica papaya)) | Potency [8] | Potency [9]

CC(C)CC(N(C)C)C1(c2ccc(Cl)cc2)CCC1 (stereo not given)
active: Potency [4] 4.36 µM
2.03%: activity change, negative = inhibition [7]
inactive: Potency [1] | Potency [16] | Potency [17] | max response [18] 6.57% | outcome [2] | Potency [3] | Potency [5] | Potency [6] | Potency [8]

NN=C(N)N
4.5%: activity change, negative = inhibition [7]
inactive: Potency [10] | outcome [2] | Potency [3] | Potency [4] | Potency [5] | Potency [6] | Potency (Papain (Carica papaya)) | Potency [8] | Potency [9]

CC(C)=CC1C(C(=O)OCc2cccc(Oc3ccccc3)c2)C1(C)C (stereo not given)
inactive: Potency [1] | outcome [2] | Potency [3] | Potency [6] | Potency [7] | Potency [8] | Potency [9] | Potency [11] | outcome [12] | outcome [13]
active: Potency [5] 3.89 µM

N[C@@H](Cc1ccc(N(CCCl)CCCl)cc1)C(=O)O
active: Potency [4] 19.5 µM | Potency [19] 0.152 µM | Potency [8] 2.99 µM and 2.63 µM | Potency [9] 2.66 µM and 2.35 µM
inactive: Potency [1] | outcome [2] | Potency [3] | Potency [6]

CCCC(C)(COC(N)=O)COC(=O)NC(C)C (stereo not given)
inactive: Potency [1] | outcome [2] | Potency [3] | Potency [4] | Potency [5] | Potency [8] | Potency [9]

Cc1ccc2c(c1)C1CN(C)CCC1N2 (stereo not given)
active: Potency [4] 4.25 µM
inactive: Potency [1] | outcome [2] | Potency [3] | Potency [5] | Potency [8] | Potency [9]

CCC(COC(=O)c1cc(OC)c(OC)c(OC)c1)(c1ccccc1)N(C)C (stereo not given)
active: Potency [4] 0.389 µM | Potency [5] 13.8 µM
inactive: Potency [1] | outcome [2] | Potency [3] | Potency [6] | Potency [8] | Potency [9]

C[C@@H]1[C@@H](C(=O)C[C@H]2O[C@@H]3O[C@]4(C)CC[C@@H]5[C@H](C)CC[C@@H]([C@H]2C)[C@@]35OO4)O[C@@H]2O[C@]3(C)CC[C@H]4[C@H](C)CC[C@@H]1[C@@]24OO3
inactive: outcome [2]
